Shown is part of a subset that was picked to be rich in hits.
CHX counter: affects cycloheximide protein synthesis inhibition readout, counter-screen. AID 2314. cell reporter, cycloheximide protein synthesis inhibition counterscreen. max response, %. 300,000 compounds, 12% hits; in the data active = max response mostly above about 13%, no sharp cut-off; inactive = mostly below about 14%; note: read at 38.3 µM for the half of the compounds with a filed dose; 0% is about no effect
Tb PYK inh: T. brucei pyruvate kinase inhibition. Q57TT1. TbPYK enzyme, Kinase-Glo Plus ATP luminescence, 45 min. Potency, µM (top dose mostly 76.8 µM), inactives show at the highest dose activity, negative = inhibition, usual class: inhibitors. 410,000 compounds, 0.12% hits; note: potency is the fitted concentration of half-maximal effect; % is set by controls: 0 for no effect and ±100 for the full control effect; nearly all actives have a fitted effect of over 50% in size
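TbPYK + substrate in 50 mM TEA pH 7.2, 100 mM KCl, 10 mM MgCl2, 0.05% BSA, 0.01% Tween-20; cpd pinned; ADP 130 uM final; 45 min RT; Kinase-Glo Plus 10 min; luminescence endpoint.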
FBPA Giardia inh: blocks Giardia fructose-bisphosphate aldolase activity; AID 2451; 290,000 compounds, 0.71% hits; Potency, µM (top dose mostly 59.6 µM), without a hit: top-dose activity, negative = inhibition, hits mostly inhibitors; purified Giardia FBPA; A8B2U2; note: potency is the fitted concentration of half-maximal effect; % is set by controls: 0 for no effect and ±100 for the full control effect; nearly all actives have a fitted effect of over 55% in size
Target sequence (A8B2U2 whole entry, looked up): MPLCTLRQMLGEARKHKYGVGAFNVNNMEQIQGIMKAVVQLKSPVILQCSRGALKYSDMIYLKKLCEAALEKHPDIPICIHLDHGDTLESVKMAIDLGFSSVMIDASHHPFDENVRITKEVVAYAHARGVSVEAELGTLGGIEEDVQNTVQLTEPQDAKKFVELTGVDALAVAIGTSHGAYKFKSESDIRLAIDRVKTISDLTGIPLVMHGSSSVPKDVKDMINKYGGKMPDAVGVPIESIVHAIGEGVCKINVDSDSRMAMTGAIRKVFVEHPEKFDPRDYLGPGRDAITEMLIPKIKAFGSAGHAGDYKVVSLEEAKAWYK
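40 nM FBPA preincubated 10 min at RT with compound (up to 57.5 uM final), then substrate plus GAPDH/TPI/NAD/arsenate coupling and diaphorase/resazurin added. Fluorescence read after 20 min at RT, 525/598 nm.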
LmPK inh: inhibitors of Leishmania mexicana pyruvate kinase | Q27686 | Potency, µM (top dose mostly 57.5 µM), inactives show top-dose activity change, negative = inhibition, hits mostly inhibitors | purified LmPK, Kinase-Glo ATP luminescence, 1 h | AID 1721 | 290,000 compounds, 0.37% hits; note: potency is the fitted concentration of half-maximal effect; % is set by controls: 0 for no effect and ±100 for the full control effect
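Kinase-Glo luminescence read after 1 h RT reaction of 0.1 nM LmPK with 0.5 mM PEP and 0.1 mM ADP. Activity scaled between uninhibited and enzyme-free controls.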
RE007 growth inh: less growth of the S. pombe RE007 Vpr strain; Potency, µM (doses to about 92.2 µM), for inactives: top-dose activity change, negative = less growth, most hits filed as inhibitors; 360,000 compounds, 0.21% hits; S. pombe RE007 Vpr strain, BacTiter-Glo ATP luminescence, 24 h; active = well fitted falling curve with a large enough effect; inconclusive = small, poorly fitted or top-dose-only effect; inactive = no such curve, though single readings can be large or run the other way; note: potency is the fitted concentration of half-maximal effect; % is set by controls: 0 for no effect and ±100 for the full control effect; nearly all actives have a fitted effect of over 50% in size
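Fission yeast strain RE007, carrying one chromosomally integrated HIV-1 vpr copy, was seeded at OD 0.01 in PMG+AL medium with 23 nL pinned compound. After 24 h at 30 °C and 99% humidity, viability was read by BacTiter-Glo luminescence.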
Shiga inhibitor: Shiga toxin inhibition; Vero cells, Shiga toxin protein synthesis inhibition reporter; inhibition, % at 38.7 µM; 290,000 compounds, 9.2% hits; in the data active = inhibition mostly above about 28%, no sharp cut-off; inactive = mostly below about 43%; note: 0% is about no effect
The depositor's hits bear a star; [ ] = remark or other dose. Unless noted, calls come from the whole dose curve; as a rule, active = well fitted curve in the direction sought with a large enough effect; inconclusive = small, poorly fitted or top-dose-only effect, or another doubt; inactive = no such curve, though single readings can be large; an effect the other way counts as inactive or inconclusive.

`Cc1ccc(CNC(=O)C2CC(c3cccc([N+](=O)[O-])c3)=NO2)cc1` (configuration not stated) gave CHX counter 13, Tb PYK inh -3%, FBPA Giardia inh -7%, LmPK inh 1%, RE007 growth inh 6% and Shiga inhibitor 13.
For O=c1[nH]c(-c2ccc(O)cc2)nc2scc(-c3cccs3)c12 the results were CHX counter 80*, Tb PYK inh -7%, FBPA Giardia inh -5%, LmPK inh -3%, RE007 growth inh -3% and Shiga inhibitor 108*.
Screening CCOc1ccc(C(=O)Nc2ccc(N3CCN(C)CC3)cc2)cc1 returned CHX counter 12, Tb PYK inh 3%, FBPA Giardia inh 3%, LmPK inh -11%, RE007 growth inh -15% and Shiga inhibitor 15.
Cc1noc(C)c1-c1cncnc1N(C)Cc1ccco1 was read as FBPA Giardia inh -1%.
For O=C(N/N=C\c1ccncc1)c1ccccc1O the results were CHX counter 22, Tb PYK inh 0%, FBPA Giardia inh -4%, LmPK inh -17%, RE007 growth inh -7% and Shiga inhibitor 20.
CCOC(=O)Cc1csc(NC(=O)CCc2ccc(S(=O)(=O)N3CCOCC3)cc2)n1 was read as CHX counter -4, Tb PYK inh 3%, FBPA Giardia inh -1%, LmPK inh -2%, RE007 growth inh -23% and Shiga inhibitor -3.
For O=C(CSc1nncc2ccccc12)N1CCOCC1 the results were CHX counter 17*, Tb PYK inh 4%, FBPA Giardia inh -3%, LmPK inh -1%, RE007 growth inh 13% and Shiga inhibitor 37.
c1csc(-c2noc(CN3CCOCC3)n2)c1 was read as CHX counter 31*, Tb PYK inh 3%, FBPA Giardia inh 4%, LmPK inh -5%, RE007 growth inh -14% and Shiga inhibitor 41*.
CSc1ccc(CNC(=O)Cn2nc(N3CCN(c4ccccc4)CC3)ccc2=O)cc1 was read as Tb PYK inh 3%.
Screening O=[N+]([O-])c1ccc2nc(-c3ccccc3[N+](=O)[O-])[nH]c2c1 returned CHX counter 26*, Tb PYK inh 4%, FBPA Giardia inh -24%, LmPK inh 1%, RE007 growth inh -26% and Shiga inhibitor 37.
For COc1ccccc1/C=N/OC(=O)c1ccc(F)cc1 the results were CHX counter 8, Tb PYK inh -2%, FBPA Giardia inh 0%, LmPK inh 2%, RE007 growth inh 60% and Shiga inhibitor 8.
Screening COC(=O)c1ccc(NC(=O)COc2ccc3c(c2)OCO3)cc1 returned CHX counter 20*, Tb PYK inh 4%, FBPA Giardia inh -4%, LmPK inh 1%, RE007 growth inh 11% and Shiga inhibitor -7.
For N#Cc1cc2cc3c(cc2nc1SCC(=O)N1CCCC1)OCCO3 the results were CHX counter 19, Tb PYK inh 3%, FBPA Giardia inh -9%, LmPK inh 2%, RE007 growth inh 2% and Shiga inhibitor 51*.
CCOc1ccc2nc(-c3ccccc3)[nH]c2c1 was read as CHX counter 35*, Tb PYK inh -1%, FBPA Giardia inh -2%, LmPK inh inconclusive, RE007 growth inh -28% and Shiga inhibitor 71*.
For COc1cc(CNc2ccc3[nH]c(=O)[nH]c3c2)ccc1OCc1ccc(C)cc1 the results were CHX counter 26*, Tb PYK inh 2%, FBPA Giardia inh 1%, LmPK inh -1%, RE007 growth inh -4% and Shiga inhibitor 118*.
Screening c1ccc(-c2ccn3nnnc3n2)cc1 returned CHX counter 36*, Tb PYK inh -3%, FBPA Giardia inh -1%, LmPK inh 2%, RE007 growth inh -16% and Shiga inhibitor 74*.
N#C/C(=C/c1ccc(N2CCCCC2)cc1)c1cccc(F)c1 was read as CHX counter 36*, Tb PYK inh -8%, FBPA Giardia inh -4%, LmPK inh -10%, RE007 growth inh 2% and Shiga inhibitor 25.
Screening Cc1[nH]n(-c2ccccc2)c(=O)c1/C=N/NC(=O)c1ccccc1F returned CHX counter 25*, Tb PYK inh -13%, FBPA Giardia inh inconclusive, LmPK inh -4%, RE007 growth inh -1% and Shiga inhibitor 64*.
Screening O=C(c1cccc(F)c1)N1CCC2(CCCN(Cc3nccs3)C2)CC1 returned Tb PYK inh -5% and FBPA Giardia inh 2%.
Screening COc1ccc(Nc2nc(-c3c[nH]c4ccccc34)cs2)cc1 returned CHX counter 32*, Tb PYK inh -12%, FBPA Giardia inh -3%, LmPK inh -1%, RE007 growth inh -10% and Shiga inhibitor 67.
N=c1oc2cc(O)ccc2cc1C(=O)Nc1ccc(Cl)cc1 was read as CHX counter 43*, Tb PYK inh 4%, FBPA Giardia inh -4%, LmPK inh -1%, RE007 growth inh -18% and Shiga inhibitor 114*.
For Cc1cccc(NC(=O)c2ccc([N+](=O)[O-])s2)n1 the results were CHX counter 61*, Tb PYK inh 1%, FBPA Giardia inh -19%, LmPK inh 1%, RE007 growth inh 16µM* and Shiga inhibitor 61*.
For Cc1cc(NC(=O)C2CCCCC2)ncc1NC(=O)c1ccccn1 the results were CHX counter 23, Tb PYK inh -5%, FBPA Giardia inh -8%, LmPK inh -15%, RE007 growth inh -11% and Shiga inhibitor 43.
Screening Cn1nc([N+](=O)[O-])nc1S(C)(=O)=O returned CHX counter 31*, Tb PYK inh -1%, FBPA Giardia inh inconclusive, LmPK inh -5%, RE007 growth inh -8% and Shiga inhibitor 31.
COc1cc(/C=C2\C(=O)N(CCC#N)N=C2C)ccc1OCC(=O)Nc1ccccc1 was read as CHX counter 63*, Tb PYK inh inconclusive, FBPA Giardia inh 2%, LmPK inh 1%, RE007 growth inh 32% and Shiga inhibitor 66*.
Screening Cc1nnc(N2C(=O)c3oc4ccccc4c(=O)c3C2c2cccc(OCCC(C)C)c2)s1 (configuration not stated) returned Tb PYK inh -8%.
Screening Cc1cnc(C(=O)Nc2ccccc2F)cn1 returned CHX counter 43*, Tb PYK inh -27%, FBPA Giardia inh 7%, LmPK inh 18µM*, RE007 growth inh -16% and Shiga inhibitor 84*.
`COc1ccccc1C(=O)Nc1cc2c(cc1N1CCOCC1)n(C)c(=O)n2C` gave Tb PYK inh -1%.
`COc1ccc(NC(=O)Nc2nnc(C(C)C)s2)cc1` gave CHX counter 42*, Tb PYK inh -12%, FBPA Giardia inh 8%, LmPK inh 4%, RE007 growth inh -2% and Shiga inhibitor 62*.
For O=C(CSc1nnc(-c2ccccc2)c(-c2ccccc2)n1)NC1CCCCC1 the results were Tb PYK inh 0%[15.4 µM].
Screening Cc1ccc(S(=O)(=O)Oc2cccc([N+](=O)[O-])c2)cc1 returned Tb PYK inh -1% and RE007 growth inh 9%.

Bioassay records: PubChem, National Center for Advancing Translational Sciences (NCATS)
